# Experimental data published in PubChem BioAssay (NCI).
# The panel holds about 83,000 compounds, 20% with a hit somewhere; the sample as a whole holds those more often.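 Plates (96-well) were seeded with cells, treated with compound at one concentration, and incubated for 48 hours before percent growth was determined.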 Unmarked numbers belong to inactive results. Calls of active or inactive are those of the source. How the source made its calls: active means growth percent below 10; inactive means the rest.
# System: HL-60(TB) leukemia
# Assay: NCI-60 one-dose screen, 48 h (100 = growth as untreated, 0 = no growth, -100 = all killed)
# Settings: 10 µM unless noted
row,SMILES,growth
1,COc1ccc(-c2noc(C(=O)O)c2-c2cc(OC)c(OC)c(OC)c2)cc1,-38.5% (active)
2,CN(C)c1ccc(-c2cc(-c3ccc(Nc4nc(Nc5ccc(Cl)cc5)nc(Nc5ccc(Cl)cc5)n4)cc3)nc(N)c2C#N)cc1,68%
3,Nc1c(C(=O)c2ccc(Cl)s2)sc2nc3c(cc12)CCCC3,106%
4,O=C1CC[C@@H](C(=O)N[C@H]2CSSC[C@@H](C(=O)NCCc3ccccc3)NC(=O)[C@H](Cc3ccccc3)NC(=O)[C@@H]3CCCN3C(=O)[C@@H]3CCCN3C2=O)N1,76.3%
5,O=C(Nn1c(NCC(=O)N2c3ccccc3Sc3ccccc32)nnc1-c1ccc(O)cc1)c1ccccc1,98.6%
6,COc1ccc(/C=C/c2nc3ccccc3c(=O)n2-c2ccc(C#Cc3ccc(C(C)(C)C)cc3)cc2C)c(OC)c1,67.4%
7,COc1cc(CCc2cc(NC(=O)c3ccc(N4C[C@@H](C)N[C@@H](C)C4)cc3)n[nH]2)cc(OC)c1,12.5%
8,COc1ccc(NC(=O)c2sc3nc(C)c(C(O)c4ccccc4)cc3c2N)cc1 (stereo not given),-51.9% (active)
9,CCN1CCN(Cc2ccc(NC(=O)c3nc4ccc5[nH]ncc5c4c4c3CCCC4)cc2C(F)(F)F)CC1,-59% (active)
10,COc1cc(-c2nc(-c3nc4ccc(Cl)cc4[nH]3)cc3c2[nH]c2ccccc23)cc(OC)c1OC,68.7%
11,COc1cc2c(cc1O)c(=O)n(CCN(C)C)c1c3cc4c(cc3ncc21)OCO4,-29.2% (active)
12,Clc1ccc(-c2c3ccc(=[N+]4CCCCC4)cc-3oc3cc(N4CCCCC4)ccc23)cc1,-42.3% (active)
13,O=C(CBr)CN1C(=O)c2ccccc2C1=O,103%
14,Cc1nc2ccccc2c(/C=C/c2ccccc2)c1C(=O)/C=C/c1ccccc1,23.1%
15,CC1=CCC(OC(=O)C(C)(C)CCC(O)(C(=O)OC2(C(C)C)CCC3(C)OC3C2)C(C)C)(C(C)C)CC1 (stereo not given),-43.1% (active)
16,COc1ccc2c(c1)/C(=C/c1cc(OC)c(OC)c(OC)c1)C(=O)N2C,3.32% (active)
17,C#CCOc1ccc(C2=NN(CC3CC3)C3N=C(Cl)c4ncn(CC5CC5)c4N23)cc1OCC#C (stereo not given),99.1%
18,COc1ccc2c(c1)OC(N(C(C)=O)C(C)=O)=C(C#N)C2c1ccc(F)cc1 (stereo not given),-18.9% (active)

row,SMILES,growth
1,O=C1Nc2cc(-c3ccc(NC(=O)c4ccccc4)cc3)ccc2/C1=C/c1ccc[nH]1,99.2%
2,COc1cc(C)ccc1C(=O)c1ccc(C)cc1OC,8.59% (active)
3,CCN1CCN(c2ccc(Nc3cc(-c4cccnc4Nc4c(Cl)c(OC)cc(OC)c4Cl)ncn3)cc2)CC1,56%
4,Cc1cc(C)c(C#N)c(Sc2nc(C)c([N+](=O)[O-])c(C)c2C#N)n1,66.2%
5,Nc1n[nH]c2cccc(C#Cc3cccc(NC(=O)c4cc(F)cc(C(F)(F)F)c4)c3)c12,37.7%
6,O=C1CCn2c1c(O)c1ccccc1c2=O,110%
7,Cc1nc2cnc(N)c(C#Cc3cncc(C(=O)Nc4ccc(CN5CCN(C)CC5)c(C(F)(F)F)c4)c3)c2nc1C,-16.4% (active)
8,COc1cc(-c2[nH]ncc2Nc2ccc(Cl)cc2)cc(OC)c1OC,42.3%
9,CCCC[C@@H](C=O)NC(=O)[C@H](CC(C)C)NC(=O)[C@H](CC(C)C)NC(=O)OCc1ccccc1,-30.1% (active)
10,CCSc1oc(C)nc1[P+](c1ccccc1)(c1ccccc1)c1ccccc1,7.21% (active)
11,Clc1ccc([I+]c2ccc(Cl)cc2Cl)c(Cl)c1,-38.3% (active)
12,COc1cc(/C(=C2/O[C@@H]([C@H]3COC(C)(C)O3)[C@H]3OC(C)(C)O[C@@H]23)c2ccc3ccccc3c2)cc(OC)c1OC,59.2%
13,Cc1ccc(Nc2nc(NCCO)c3ccccc3n2)cc1C,-10.3% (active)
14,O=C(N=Nc1c(O)[nH]c2ccccc12)Nc1ccc(F)cc1,94.5%
15,CNC(=O)c1cc(Oc2ccc3c(c2)sc2nc(-c4cc(C(F)(F)F)cc(C(F)(F)F)c4)cn23)ccn1,45.7%
16,CCO/C=N/C1=C(C#N)C(c2ccc(Cl)cc2)c2c(c3ccccc3n(C)c2=O)O1 (stereo not given),53.4%
17,O=C(CCCCCCCn1cc(-c2cccnc2)nn1)Nc1ccccc1-c1ccccc1,45.7%
